# Hits are enriched below; roughly 12% of the tested compounds scored in any of these assays.
# SARS PLpro yeast: SARS-CoV PLP inhibition in yeast. 330,000 tested, 0.19% active. Potency, µM (doses to about 32.9 µM), for inactives: at the highest dose activity, positive = growth rescue, hits mostly activators. AID 485353. S. cerevisiae expressing SARS-CoV PLpro, growth rescue; calls by dose curve; note: 0% is about no effect; nearly all actives have a fitted effect of over 55% in size
# NS1 inh: inhibitors of influenza NS1 protein function. 270,000 tested, 0.4% active. Potency, µM (series often up to 46.1 µM), inactives show top-dose activity, positive = more growth; calls by dose curve; note: actives are rising curves; nearly all actives have a fitted effect of over 50% in size
#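 Read-out: OD600 growth recovery of NS1-expressing budding yeast. Cells grown overnight at 30C in -URA glucose medium, washed, resuspended and diluted 1:100 in 2% galactose assay medium, pH 6.0. Same strain lacking NS1 served as positive control.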
# Pf growth 48h: P. falciparum growth inhibition at 48 hours (one generation) | P. falciparum luciferase growth in erythrocytes, 48 h | Potency, µM (highest dose often 28.7 µM), for inactives: top-dose activity change, negative = inhibition, usual class: inhibitors | 310,000 tested, 5.9% active; note: % is set by controls: 0 for no effect and ±100 for the full control effect
#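 Luminescence readout; reporter = integrated firefly luciferase in P. falciparum. RBC culture at 2% hematocrit, 0.1% parasitemia final, 37 C/5% CO2; decreased signal taken as growth inhibition.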
# AMA1-RON2 inh: disrupts binding of P. falciparum AMA1 to RON2; Potency, µM (doses to about 58.2 µM), for the others: top-dose activity change, negative = inhibition, actives largely listed as inhibitors; AlphaScreen AMA1-biotinylated RON2 peptide binding; 360,000 tested, 0.2% active;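 note: 0% = vehicle wells and -100% = peptide control; nearly all actives have a fitted effect of over 45% in size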
#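 AMA1 (3D7) with his tag at 25 nM final met compounds first, then biotinylated RON2 peptide at 25 nM; detection used donor plus acceptor beads, 10 µg/mL apiece, read by AlphaScreen after 30 min at room temperature.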
# Pf growth 96h: inhibits malaria parasite growth, 96 h | AID 504834 | Potency, µM (series often up to 28.7 µM), for inactives: at the highest dose activity change, negative = inhibition, hits mostly inhibitors | 320,000 tested, 6.9% active | P. falciparum luciferase reporter growth, 96 h; note: % is set by controls: 0 for no effect and ±100 for the full control effect
#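 Cell-based qHTS: luciferase-tagged P. falciparum in erythrocytes (2% hematocrit, 0.05% parasitemia final) incubated with compounds for 96 hours, 37 C, 5% CO2; luciferase detection reagent then added and luminescence measured.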
# HCV inhibitor: HCV inhibition; 340,000 tested, 3.4% active; Huh7.5.1 HCVcc-Cre infection, luciferase reporter, 44 h; Potency, µM (top dose mostly 41.8 µM), inactives show top-dose activity change, negative = inhibition, actives largely listed as inhibitors; AID 651820; note: % is set by controls: 0 for no effect and ±100 for the full control effect
#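 A cell-based infection assay in which seeded cells (1,000 per well) receive test compound after 4 h, are inoculated with HCVcc-Cre at approximately 0.5 moi, and are incubated 44 h before luminescence detection.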
# Numbers without * were called inactive; ? = inconclusive; . = no result given; [ ] = dose if it differs, or a comment. Unless noted, calls come from the whole dose curve; as a rule, active = well fitted curve in the direction sought with a large enough effect; inconclusive = small, poorly fitted or top-dose-only effect, or another doubt; inactive = no such curve, though single readings can be large; an effect the other way counts as inactive or inconclusive. Potency is the fitted concentration of half-maximal effect.
SMILES,SARS PLpro yeast,NS1 inh,Pf growth 48h,AMA1-RON2 inh,Pf growth 96h,HCV inhibitor
Cc1cccc(-c2cc3nc4c(c(N5CCCC(O)C5)n3n2)CCC4)c1 (configuration not stated),-45%,-238%,6.6µM*,-7%,-31%,7.1µM*
C=CCN1C(=O)c2ccccc2Sc2ccc(C(=O)N3CCC4(CC3)OCCO4)cc21,-2%,-3%,?,-8%,10µM*,?
COC(=O)c1c(-c2c(Cl)cccc2Cl)noc1NC(=O)N(C)C,2%,-9%,16%,16%,4%,12%
CCC(=O)NC(c1ccccc1)c1c(OC(C)=O)ccc2ccccc12 (configuration not stated),-1%,0%,?,9%,10µM*,0%
O=S(=O)(Nc1ccc(O)c(Sc2nc3ccccc3s2)c1)c1ccc(F)cc1,-26%,-28%,-12%,4%,-28%,4%
COc1ccc(OC)c(C=NNC(=O)c2ccccc2NS(=O)(=O)c2cccs2)c1,-2%,.,.,-1%,.,8%
Cc1ccccc1N=Cc1cccc(O)c1O,-86%,-46%,?,-13%,3%,9%
Cc1nnc(SCC(=O)NC(=O)Nc2ccc3c(c2)OCCO3)s1,0%,.,109%,-17%,-5%,13%
Cc1ccc(Nc2nnc(SCC(=O)NCc3ccco3)s2)cc1,8%,-3%,5.9µM*,-10%,?,7%
COc1cc(OC)c(-c2c3cc(O)c(=O)cc-3oc3cc(O)c(O)cc23)cc1OC,3.2µM*,4%,2.3µM*,7.9µM*,3.7µM*,26%
CCOC(=O)C1(c2ccccc2)CCN(CC(=O)Nc2ccc(C)cc2)CC1,-2%,.,-23%,0%,?,?
O=C(O)c1ccc(N[C@H](c2ccccc2)c2ccc3cccnc3c2O)cc1,.,-4%,.,.,.,.
CCOC(=O)c1cc(C)n(-c2ccccc2)c1C,1%,-5%,88%,?,16%,-11%
CC1Cc2nc(SCC(=O)N3CCN(c4ccccc4)CC3)n(CCc3ccccc3)c(=O)c2S1 (configuration not stated),-10%,?,9.3µM*,-24%,?,?
CC(NCCN(C)C)C(=O)C12CC3CC(CC(C3)C1)C2 (configuration not stated),-1%,-3%,?,33%,5.9µM*,5%
CC(C)(C)c1ccccc1NC(=O)NC1CCN(Cc2c(F)cccc2Cl)CC1,1%,-4%,7.4µM*,16%,?,10%
COc1ccc(-c2csc(Nc3cc(C)ccn3)n2)cc1OC,-26%,-27%,17%,-12%,5%,10µM*
COCCCn1c(=O)c2sccc2n(Cc2cc(C(=O)OC)ccc2OC)c1=O,1%,-14%,?,2%,31%,?
CN(C)CCNCCCNc1c2ccccc2nc2cccc([N+](=O)[O-])c12,.,.,.,25%,.,?
COc1ccccc1N1CCN(C(=O)CCCN2C(=O)c3cccc4cccc(c34)C2=O)CC1,-3%,-23%,?,-26%,-15%,8.9µM*
O=C(CN1CCN(Cc2ccccc2)CC1)Nc1cccc(S(=O)(=O)N2CCCCCC2)c1,1%,.,?,-13%,-26%,?
CCOc1ccc(NC(=O)CCC(=O)N/N=C2\CCCc3ccccc32)cc1,-5%,3%,2%,-5%,-11%,-4%
CC(Sc1ccsc1[N+](=O)[O-])C(=O)N1CCN(c2ccccn2)CC1 (configuration not stated),-1%,.,-35%,-3%,-10%,-11%
CC(NC(=O)CN1CCN(S(=O)(=O)c2ccc(Br)cc2)CC1)c1ccccc1 (configuration not stated),-3%,.,?,-7%,-5%,-7%
Cc1ccccc1Cn1ccc(NC(=O)CCSc2nc(-c3ccco3)cc(C(F)(F)F)n2)n1,-11%,-31%,-24%,0%,.,3.2µM*
SMILES,SARS PLpro yeast,NS1 inh,Pf growth 48h,AMA1-RON2 inh,Pf growth 96h,HCV inhibitor
O=C(NCc1cccs1)C1CCN(c2ccc(S(=O)(=O)N3CCOCC3)cc2Cl)CC1,11%,-6%,4.7µM*,-8%,?,11%
COc1ccc(Nc2nc(N3CCCCC3)nc3ccccc23)c(OC)c1,3%,-117%,.,18%,-89%,?
COCC(=O)Nc1cc([N+](=O)[O-])ccc1OC,4%,2%,1%,8%,87%,-13%
CC1=CC(=C(C#N)C#N)c2ccccc2N1C,1%,.,12µM*,0%,13%,-26%
COc1ccc(C2=NCCn3c2c2ccc(C(F)(F)F)cc2[n+]3[O-])cc1,2%,.,?,82%,22%,9%
Cc1ccc(-n2c(NN)nc3ccccc3c2=O)c(C)c1,10%,27%,?,31%,9.3µM*,-10%
CCn1c(C)nnc1SCC(=O)Nc1ccc(N2CCOCC2)cc1,0%,15%,35%,-10%,-21%,.
CCOc1ccc(N(C(C)C(=O)Nc2ccc(OC)cc2)S(C)(=O)=O)cc1 (configuration not stated),-3%,-10%,-3%,-2%,?,6%
COc1cccc2[nH]c3c(N4CCC(C)CC4)ncnc3c12,-3%,-28%,9.3µM*,-2%,?,?
Cc1cc(OCC(=O)NNC(=O)c2ccncc2)cc(C)c1Cl,5%,4%,?,119%,10µM*,4%
Cc1cc(C(=O)Nc2ccccc2C(F)(F)F)no1,0%,-5%,2%,-14%,10µM*,11%
O=C(C1CCCCC1)N1CCC(c2nc3ccccc3[nH]2)CC1,-7%,-8%,-25%,0%,9.3µM*,-5%
COc1ccc(C(=O)Nc2ccccc2Cc2ccccc2)c(OC)c1,-16%,-10%,?,-15%,?,10µM*
Cc1cccn2c(=O)c3cc(C#N)c(=N)n(Cc4cccnc4)c3nc12,.,5%,.,-12%,.,7%
COc1cccc(-c2nc(NC3CCCC3)c3ccccc3n2)c1O,-10%,3%,.,-9%,9.3µM*,2.8µM*
CN(C)S(=O)(=O)Oc1cccc(C(=O)Nc2ccc(Cl)cc2)c1,-4%,-8%,279%,2%,471%,10µM*
Cc1ccc2nc(N/C(=N/S(=O)(=O)c3cccs3)c3ccccc3Cl)sc2c1,2%,.,4%,14%,6%,21%
Cc1ccc(-c2nc3ccccc3n3c(C)nnc23)cc1,0%,-10%,-15%,.,84%,.
COc1ccc(/C=N/NC(=O)CC(=O)NCCc2ccccc2)cc1OC,-3%,4%,21%,6%,34%,8%
Cc1oc2c(c(=O)c1C)C(=O)CC(c1ccccc1)C2 (configuration not stated),-6%,-29%,?,3%,?,5%
Cc1cc(=O)n2[nH]c(-c3ccccc3Cl)cc2n1,0%,0%,-6%,-1%,7.4µM*,?

# Source: PubChem (National Center for Advancing Translational Sciences (NCATS))
